For 31 compounds, Inhibition results are on record in ChEMBL document CHEMBL1157539, “Thousands of chemical starting points for antimalarial lead identification” (Nature, 2010).

Common to all, as to format: functional
The subject of assay [1] is Plasmodium falciparum. Put plainly: GSK_TCMDC: Inhibition of Plasmodium falciparum 3D7 in whole red blood cells, using parasite LDH activity as an index of growth. Test compounds present at 2uM.
Assay [2] has as its system Plasmodium falciparum. Briefly: GSK_TCMDC: Inhibition of Plasmodium falciparum Dd2 in whole red blood cells, using parasite LDH activity as an index of growth. Test compounds present at 2uM.
A further assay has as its system HepG2. Put plainly: GSK_TCMDC: Percent inhibition of human HepG2 cell line. Test compounds present at 10uM.

One may read the Inhibition as the drop in the measured response relative to a control, in per cent. A lower Inhibition goes with little suppression. In the case of `CCNc1cc(C(=O)N[C@@H](Cc2ccccc2)[C@H](O)CNC2CCCCC2)cc(N2CCCCS2(=O)=O)c1`, the figures for the Inhibition with Plasmodium falciparum [1], in the assay on Plasmodium falciparum [2] and in the assay with HepG2 were 99%, 98% and 11%, respectively.

As to `O=C(Nc1nc2ccc(Cl)cc2s1)c1csnn1`, the results for the Inhibition in the assay on Plasmodium falciparum [1], in the assay on Plasmodium falciparum [2] and with HepG2 were 96%, 99% and 15%, respectively.

Regarding `COc1ccc(CNC2CCN(C)CC2)cc1-c1ccc(S(=O)(=O)NCCc2ccccn2)cc1.O=C(O)C(F)(F)F`, the figures for the Inhibition in the assay with Plasmodium falciparum [1], in the assay with Plasmodium falciparum [2] and in the assay on HepG2 were 93%, 17% and 13%, respectively.

With `O=C(Nc1ccc(Cl)c(Cl)c1)N1CCC(CNCc2cccc([N+](=O)[O-])c2)CC1.O=C(O)C(F)(F)F`, the figures for the Inhibition in the assay on Plasmodium falciparum [1], with Plasmodium falciparum [2] and in the assay with HepG2 were 98%, 6% and 13%, respectively.

In the case of `CCN1CCCC(Nc2ccnc3cc4ccccc4cc23)C1` (stereo not drawn), the Inhibition in the assay with Plasmodium falciparum [1] is 100%; in the assay on Plasmodium falciparum [2], 100%; with HepG2, 38%.

Take `CCC[C@@H]([C@@H](CC1CCCCC1)C(=O)N[C@@H](CCCCNS(C)(=O)=O)C(=O)Nc1nccs1)N(O)C=O`: the figures for the Inhibition with Plasmodium falciparum [1], in the assay with Plasmodium falciparum [2] and with HepG2 were 100%, 74% and 0%, respectively.

Take `CN1CCCc2cc(NC(=O)C=Cc3ccc(-c4ccc(F)cc4F)o3)ccc2C1.O=C(O)C(F)(F)F`: the Inhibition is 90% with Plasmodium falciparum [1], 27% in the assay with Plasmodium falciparum [2] and 5% in the assay with HepG2.

`COc1ccc(Nc2nc(NCc3ccco3)c3ccccc3n2)cc1.Cl`: the Inhibition was determined as 99% with Plasmodium falciparum [1], 76% in the assay with Plasmodium falciparum [2] and 38% in the assay on HepG2.

For `Cl.N=C(N)Nc1cccc(NC(=O)Nc2cccc(NC(=N)N)c2)c1`, the Inhibition in the assay on Plasmodium falciparum [1] came out at 87%; in the assay on Plasmodium falciparum [2], 71%; in the assay with HepG2, 0%.

Consider `Cc1c(Cl)ccc2c(C(=O)Nc3ccncc3)cc(-c3cccnc3)nc12`, for which the Inhibition came to 99% with Plasmodium falciparum [1], 83% in the assay with Plasmodium falciparum [2] and 16% in the assay with HepG2.

In the case of `Br.CCOC(=O)c1cc(Cl)ccc1OCCCON1C(=N)N=C(N)NC1(C)C`, the Inhibition is 94% in the assay on Plasmodium falciparum [1], 95% with Plasmodium falciparum [2] and 69% in the assay on HepG2.

As for `Cc1cccc2nc(-c3ccc(-c4cccc(NC(=O)CCc5c[nH]cn5)c4)s3)[nH]c12`, the Inhibition with Plasmodium falciparum [1] was found to be 94%; in the assay with Plasmodium falciparum [2] it was 70%; in the assay on HepG2 it was 2%.

Regarding `Cc1cccc(C)c1N1CCN(C2CCC(NC(=O)c3cc4ccccc4[nH]3)CC2)CC1` (stereo not drawn), the Inhibition in the assay with Plasmodium falciparum [1] came to 100%; in the assay on Plasmodium falciparum [2] it was 64%; in the assay with HepG2 it was 31%.

On to `CC(C)(C)Nc1cc(C(=O)N[C@@H](Cc2ccccc2)[C@H](O)CNC2CCOCC2)cc(N2CCCCS2(=O)=O)c1`, for which the values for the Inhibition in the assay on Plasmodium falciparum [1], in the assay on Plasmodium falciparum [2] and with HepG2 were 99%, 98% and 0%, respectively.

For `O=C(C=CC(=O)N1CCCCC1)NCc1ccccc1`, the Inhibition in the assay with Plasmodium falciparum [1] stood at 100%; in the assay with Plasmodium falciparum [2], 0%; in the assay on HepG2 it was 6%.

For `COc1cc(Cc2cnc(N)nc2N)cc(OCCCN2C(=O)c3ccccc3C2=O)c1OC`, the Inhibition was determined as 96% with Plasmodium falciparum [1], 0% in the assay on Plasmodium falciparum [2] and 0% in the assay on HepG2.

Turning to `CCOc1c(CNCCCCCCNCc2ccc3ccccc3c2OCC)ccc2ccccc12.CS(=O)(=O)O`, the Inhibition was found to be 99% in the assay on Plasmodium falciparum [1], 78% with Plasmodium falciparum [2] and 100% with HepG2.

`CCOC(=O)NC1=NC(C)(C)N(OCc2cccc3c2ccc2ccccc23)C(NC(=O)OCC)=N1`: the Inhibition in the assay on Plasmodium falciparum [1] is reported as 98%; in the assay with Plasmodium falciparum [2] it was 3%; in the assay on HepG2, 3%.

With `CNS(=O)(=O)Cc1ccc(Nc2nccc(Nc3cccc4c3cnn4C(=O)Nc3ccccc3)n2)cc1`, the Inhibition worked out at 89% in the assay with Plasmodium falciparum [1], 5% in the assay with Plasmodium falciparum [2] and 45% in the assay with HepG2.

`NCCCNc1nc(Nc2cccc(C(N)=O)c2)c2c(=O)[nH]ccc2n1.O=C(O)C(F)(F)F`: the Inhibition is listed as 99% in the assay with Plasmodium falciparum [1], 49% with Plasmodium falciparum [2] and 9% with HepG2.

With `CS(=O)(=O)N1CC2(CCN(CCC(NC(=S)Nc3ccccc3)c3ccc(Cl)c(Cl)c3)CC2)c2ccccc21` (stereo not drawn), the Inhibition is recorded as 98% in the assay on Plasmodium falciparum [1], 80% in the assay with Plasmodium falciparum [2] and 24% in the assay on HepG2.

On to `CN1CCN(c2ccc(Nc3c(C(N)=O)cnc4cc(-c5ccoc5)ccc34)cc2)CC1.Cl`, for which the Inhibition was 100% in the assay on Plasmodium falciparum [1], 99% with Plasmodium falciparum [2] and 14% with HepG2.

As to `Cc1cc2[nH]c(-c3ccc(C(=O)NCCCN4CCN(c5cccc(Cl)c5)CC4)cc3)nc2cc1Cl`, the values for the Inhibition with Plasmodium falciparum [1], with Plasmodium falciparum [2] and with HepG2 were 98%, 73% and 1%, respectively.

For the compound `CCOc1cc(C)ccc1C1CCN(CCCCNC(=O)c2ccc(NC(=O)c3cc(Cl)cc(Cl)c3)cc2)CC1`, the Inhibition in the assay on Plasmodium falciparum [1] is recorded as 99%; in the assay on Plasmodium falciparum [2], 78%; with HepG2, 4%.

`O=c1ccc(-c2nc3cc(Cl)c(Cl)cc3n2Cc2ccc(Cl)cc2Cl)c[nH]1`: the Inhibition in the assay with Plasmodium falciparum [1] is 88%; in the assay on Plasmodium falciparum [2], 67%; in the assay on HepG2 it was 0%.

For `O=C(Nc1cc(C(F)(F)F)cc(C(F)(F)F)c1)Nc1cc(C(F)(F)F)cc(C(F)(F)F)c1`, the Inhibition is recorded as 97% with Plasmodium falciparum [1], 100% in the assay with Plasmodium falciparum [2] and 5% with HepG2.

Turning to `CCCCCC(C)(C)NC[C@@H](O)[C@H](Cc1ccccc1)NC(=O)c1cc(NCC)cc(N2CCCC2=O)c1.O=CO`, the Inhibition with Plasmodium falciparum [1] was determined as 99%; in the assay with Plasmodium falciparum [2] it was 97%; in the assay on HepG2, 9%.

Regarding `O=C(Nc1ccsc1)Nc1cccc(-c2cccc(-c3nc4ccccc4[nH]3)c2)c1`, the Inhibition was found to be 100% with Plasmodium falciparum [1], 55% in the assay on Plasmodium falciparum [2] and 61% in the assay with HepG2.

As for `OC(CNc1ccnc(Nc2cccc(CCN3CCOCC3)c2)n1)c1ccccc1` (stereo not drawn), the Inhibition with Plasmodium falciparum [1] came to 100%; with Plasmodium falciparum [2] it was 14%; in the assay on HepG2, 34%.

Consider `CC1CC(NCCCNc2cc(=O)c3ccccc3[nH]2)c2cc(Cl)c(Cl)c(Cl)c21` (stereo not drawn), for which the Inhibition in the assay with Plasmodium falciparum [1] is 100%; with Plasmodium falciparum [2], 69%; with HepG2, 0%.

For the compound `CN1CCC(NCc2cccc(-c3ccc(S(=O)(=O)NCCc4ccccn4)cc3)c2)CC1.O=C(O)C(F)(F)F`, the Inhibition in the assay on Plasmodium falciparum [1] is reported as 95%; in the assay on Plasmodium falciparum [2] it was 1%; with HepG2, 10%.
